Assay outcomes: PubChem BioAssay, several laboratories
MEX-5 binding – MEX-5 zinc finger RNA-binding disruptors – biochemical, C. elegans, fluorescence polarization, MLPCN library, primary screen. MEX-5/FITC-TCR2 RNA binding; stronger effect = lower value. Zinc finger protein mex-5 (Caenorhabditis elegans), Q9XUB2. activity score (negative = inhibition of binding), % at 10 µM. 300,000 compounds, 0.38% hits;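 active means inhibition past about -25% in most replicates, and total fluorescence under double the plate's negative control median, limit read from the data; inconclusive means replicates evenly split on the limit, or fluorescence at least double controls; inactive means too little inhibition in most replicates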;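 further: 0% = DMSO and -100% = 5 µM competing unlabeled TCR2 RNA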
eIF4H FP inh – human eIF4H binding inhibitors, primary screen, translation initiation inhibitor project, biochemical, uHTS, fluorescence polarization; Eukaryotic translation initiation factor 4H (Homo sapiens), Q15056; eIF4H fluorescence polarization binding assay; inhibition, % at 35 µM; 290,000 compounds, 0.94% hits; AID 2012, 2009;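 further: calls also rest on retests at 20 µM and on dose response follow-up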
EBV gp42 inh – Epstein-Barr virus gp42 inhibitors, primary screen, biochemical, uHTS, fluorescence polarization; Fluorescence polarization binding assay, mP read-out; inhibition, % (tested at 21.74 µM); 220,000 compounds, 0.42% hits; Glycoprotein 42 (Epstein-Barr virus (strain AG876)), Q1HVG2; in the data active means inhibition above about 50%
PABP polyA inh – PABP poly(A) RNA binding inhibitors, primary screen, biochemical, fluorescence polarization, uHTS; Polyadenylate-binding protein 1 (Homo sapiens), P11940; calls only at 35 µM; AID 2014, 2009; 290,000 compounds, 1% hits;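 further: calls also rest on retests at 20 µM and on dose response follow-up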
Target sequence (P11940 whole entry, looked up): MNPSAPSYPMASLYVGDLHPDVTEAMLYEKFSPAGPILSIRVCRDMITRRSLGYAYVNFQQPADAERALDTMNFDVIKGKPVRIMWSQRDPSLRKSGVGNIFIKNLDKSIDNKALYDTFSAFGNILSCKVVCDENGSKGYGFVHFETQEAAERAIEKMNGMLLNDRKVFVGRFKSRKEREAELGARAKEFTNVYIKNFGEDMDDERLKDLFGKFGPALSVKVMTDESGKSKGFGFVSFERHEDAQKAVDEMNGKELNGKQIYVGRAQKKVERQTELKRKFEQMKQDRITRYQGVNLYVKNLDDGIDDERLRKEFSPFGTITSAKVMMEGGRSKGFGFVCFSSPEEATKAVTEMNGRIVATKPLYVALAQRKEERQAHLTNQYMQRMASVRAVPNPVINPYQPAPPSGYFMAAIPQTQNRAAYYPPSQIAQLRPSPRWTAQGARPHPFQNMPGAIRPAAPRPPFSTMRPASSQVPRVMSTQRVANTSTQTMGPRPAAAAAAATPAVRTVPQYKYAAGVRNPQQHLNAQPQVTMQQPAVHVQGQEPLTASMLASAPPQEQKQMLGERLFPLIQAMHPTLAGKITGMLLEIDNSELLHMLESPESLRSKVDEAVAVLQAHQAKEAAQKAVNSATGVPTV
PABP1 MLLE inh – inhibitors of PABP1 MLLE–PAM2 peptide binding, primary screen, biochemical, fluorescence polarization, FITC-PAM2, GST-MLLE | 360,000 compounds, 0.36% hits | Polyadenylate-binding protein 1 (Homo sapiens), P11940 | AID 588489, 2011 | inhibition, % at 20 µM; in the data active means inhibition above about 35%, passing the limit was not always enough;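 further: plate controls were DMSO wells with GST-MLLE for no effect and wells lacking GST-MLLE protein for full effect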
Active calls of the source: *; i = inactive; ? = inconclusive; . = not tested or not shown; + = active, no number. Compounds with a hit are over-represented: about 1.8% of the library has one in this group of screens. Unless noted, how the calls were made is not given here.

SMILES | MEX-5 binding | eIF4H FP inh | EBV gp42 inh | PABP polyA inh | PABP1 MLLE inh
Cc1cccc(N=Nc2c(C)c(C#N)c(O)[nH]c2=O)c1 | -1 | ? | -36 | ? | -51
CSc1nc2nc3c(cn2n1)C(=O)CC(c1ccccc1)C3 (stereo not drawn) | 1 | 48* | -13 | + | 3
CCCCn1c(SCC(=O)OCC)nc2c1c(=O)[nH]c(=O)n2C | -2 | 3 | -1 | i | 18
COCCNC(=O)c1cc2c(=O)n3cccc(C)c3nc2n1C | 0 | -11 | . | i | -5
CCC1=NN2C(=N)/C(=C\c3cccn3-c3ccc(Br)cc3)C(=O)N=C2S1 | 7 | 24 | 59* | i | -3
O=C1C(=Cc2ccccc2O)SC(=S)N1CCCN1CCOCC1 | . | . | . | . | 5
COC(=O)CCCC1=CC2=CC(=O)C(C)(OC(=O)CCc3ccccc3)C(=O)C2=CO1 (stereo not drawn) | -18 | ? | 15 | ? | -24
CCN1C(=O)/C(=C/C=C2/Sc3ccccc3N2CCO)SC1=S | -4 | 0 | -19 | i | -108
O=C(CSc1nc(O)c(Cc2ccccc2)c(=O)[nH]1)Nc1ccccc1 | -4 | 1 | 8 | i | 43*
Cc1ccc(N=Nc2c(C)[nH]n(C(N)=S)c2=O)cc1 | 1 | 13 | -15 | i | 14
O=C(NC1CCNCC1)C1CCCCC1 | 0 | -15 | . | i | -12
Cc1ccc(N=Cc2sc(O)c3ccccc23)c(C)c1 | -31* | ? | -128 | i | -98
C=CCOc1ccc(CN(C)CC(=O)Nc2ccc3c(c2)CCC3)cc1 | -1 | 18 | -9 | i | -3
O=S(=O)(O)c1cc(O)c2c(O)c(N=Nc3cc(Cl)ccc3O)c(S(=O)(=O)O)cc2c1 | -46* | 80* | . | + | 4
CCCCc1ccc(NC(=O)CC(C)(C)C)cc1 | 0 | 98* | -16 | + | 2
C=CC1=C(C(=O)O)N2C(=O)[C@@H](NC(=O)/C(=N\O)c3csc(N)n3)[C@H]2SC1 (stereo in doubt) | -26* | . | . | . | 32
O=C(N/N=C/c1ccsc1)c1cc2ccccc2o1 | 2 | -10 | . | i | 0
CC1(C(=O)NCCc2ccccc2)Cc2c(-c3ccc(C(N)=O)cc3)ccnc2O1 (stereo not drawn) | . | . | . | . | 4
CC1C(=O)N(Cc2cn(Cc3ccco3)nn2)CCS(=O)(=O)N1Cc1ccc(-c2ccc(Cl)cc2)cc1 (stereo not drawn) | . | . | . | . | -13
COc1cc([N+](=O)[O-])ccc1-c1ccc(/C=N/NC(=O)c2ccccc2O)o1 | 2 | 10 | 67* | i | .
COC(=O)c1ccc(CNC(=O)c2c3c(nc4ccccc24)CCN(Cc2ccccc2)C3)cc1 | -12 | 87* | -15 | + | -20
O=C(O)c1cccc(-n2cccc2/C=C2/NC(=O)N(c3ccc(Cl)cc3)C2=O)c1 | . | ? | 95* | ? | -6
C=CCOc1ccccc1/C=c1\sc2nc(=O)c(C)nn2c1=O | . | 69* | -8 | i | 16
Cc1cc(/C=c2\sc3nc4ccccc4n3c2=O)c(C)n1-c1ccc(C(=O)O)cc1 | 0 | 64 | 7 | + | -44
CCOC(=O)C1=C(CSc2nc3c(cc2C#N)CN(C)CC3)OC(N)=C(C#N)C1c1ccc(Cl)cc1 (stereo not drawn) | 1 | ? | -15 | ? | -8
CC(=O)c1c(COC(=O)c2cccnc2)nc2ccccc2[n+]1[O-] | -1 | 5 | -32 | + | -123
Cc1ccc(C(=O)/C=C/C(=O)c2ccc(C)cc2)cc1 | 2 | . | -12 | + | 1
O=C(Nc1cccc(S(=O)(=O)NC2=NCCC2)c1)c1cc(-c2ccco2)nc2ccccc12 | -2 | 90* | 82* | + | -28
COc1ccc(-n2nnnc2SCC(=O)NNC(=O)c2ccc([N+](=O)[O-])cc2)cc1 | 0 | 63* | -17 | + | -61
